Screens deposited in PubChem BioAssay by The Scripps Research Institute Molecular Screening Center.
hcDAF-12 act: activates DAF-12 receptor from parasite H. contortus; HEK293 hcDAF-12 lit1-tk-luc reporter, luminescence; 0% DMSO, 100% Δ7-dafachronic acid; 1.4% of 370,000 active; activation, % at 6.8 µM;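 active = activation above the mean of all tested compounds plus 3 SD, cut at about 5.5% in these data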;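 note: 100% = response to 3 µM Δ7-dafachronic acid high control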
hgDAF12 agonist: agonists of H. glycines DAF-12 nuclear receptor; HEK293 GAL4-hgDAF12 UAS-luciferase reporter, agonist luminescence; normalized to butyrate control; activation, % at 6.8 µM; 1.8% of 370,000 active; AID 687014;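 active = activation above a cutoff set at the mean of all screened compounds plus 3 SD, cut at about 10% in these data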;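 note: 0% = DMSO wells and 100% = sodium butyrate wells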
DAX1 inh-1: inhibitors of human orphan nuclear receptor DAX1 (NR0B1) | HEK293 Gal4-DAX1 luciferase reporter, luminescence | inhibition, % at 6.75 µM | 0.99% of 340,000 active;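 active = inhibition above the mean over all tested compounds plus 3 SD, cut at about 4.2% in these data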;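 note: 0% = DAX1-transfected cells with DMSO and 100% = empty-vector control cells with DMSO; inhibition shows as a rise in luminescence from relieved DAX1 repression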
Target sequence (P51843 207-470 limits assumed): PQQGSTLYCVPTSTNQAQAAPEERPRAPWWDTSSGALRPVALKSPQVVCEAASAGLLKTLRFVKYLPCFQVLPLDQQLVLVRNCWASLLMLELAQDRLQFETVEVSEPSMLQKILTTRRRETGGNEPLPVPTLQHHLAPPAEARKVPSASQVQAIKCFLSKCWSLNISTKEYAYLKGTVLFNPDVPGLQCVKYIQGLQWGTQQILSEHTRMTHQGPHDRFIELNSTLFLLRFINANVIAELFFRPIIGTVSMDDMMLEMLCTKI
AHR activator: activates the human aryl hydrocarbon receptor | P35869 | AHR-responsive luciferase reporter cells, luminescence | activation, % at 5 µM | 2.5% of 320,000 active | AID 2796; in the data active = activation above about 47%;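 note: 0% = vehicle wells and 100% = reference agonist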
ssDAF-12 act: activates DAF-12 receptor from parasite S. stercoralis | HEK293 ssDAF-12/GRIP1 lit1-tk-luc reporter, luminescence; % of 3 µM dafachronic acid response | activation, % at 6.8 µM | 1% of 370,000 active | AID 652126;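 active = activation above the mean over all tested compounds plus 3 SD, cut at about 0.9% in these data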;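 note: 0% = DMSO-only wells and 100% = 3 µM delta7-dafachronic acid wells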
DAX1 inh-2: blocks DAX1 repression of SF-1 activated StAR promoter; 1.1% of 370,000 active; inhibition, % at 6.8 µM; HEK293T StAR-luciferase reporter, SF-1/DAX-1 repression relief;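 active = inhibition above the mean over all tested compounds plus 3 SD, cut at about 3.6% in these data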;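 note: 0% = DAX-1 cells with DMSO and 100% = cells lacking DAX-1 with DMSO; higher inhibition means more luminescence from relief of DAX-1 repression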
* = called active by the depositor. The list is not random: actives were taken first. Their share in the collection is about 5.7%.

What do the screens show for `COc1cc(/C=N/N=C(\N)c2nonc2N)ccc1O`?
hcDAF-12 act: 0; hgDAF12 agonist: 8; DAX1 inh-1: 2; AHR activator: -1; ssDAF-12 act: -1; DAX1 inh-2: 2

Results for COc1cccc(-c2noc(C3CCCN(C(=O)CC(C)(C)C)C3)n2)c1 (configuration not stated) ?
hcDAF-12 act: 2; hgDAF12 agonist: 9; DAX1 inh-1: 1; AHR activator: 5; ssDAF-12 act: -2; DAX1 inh-2: 1

Results for c1ccc2sc(Sc3ncnc4sccc34)nc2c1 ?
hcDAF-12 act: 1; hgDAF12 agonist: -1; DAX1 inh-1: -3; AHR activator: 49*; ssDAF-12 act: 0; DAX1 inh-2: -1

What do the screens show for `Cc1cc(F)ccc1C(O)c1ncc(-c2ccc3ccccc3c2)[nH]1` (configuration not stated)?
hcDAF-12 act: -1; hgDAF12 agonist: -1; ssDAF-12 act: 0; DAX1 inh-2: 3.7*

Results for Cc1nn(Cc2ccc(F)cc2)c2sc(C(=O)Nc3ccccc3N3CCOCC3)cc12 ?
hcDAF-12 act: -3; hgDAF12 agonist: 2; DAX1 inh-1: -1; AHR activator: 5; ssDAF-12 act: -1; DAX1 inh-2: 0

How did Cc1ccc(NC(=O)C2=CC(c3cccs3)=NS(=O)(=O)N2C)cc1 do in these assays?
hcDAF-12 act: 1; hgDAF12 agonist: 5; DAX1 inh-1: -1; AHR activator: 64*; ssDAF-12 act: -1; DAX1 inh-2: -1

What do the screens show for `CC1=NN(c2nc(-c3ccc(C)cc3)cs2)C(=O)C1N=Nc1cccc(O)c1` (configuration not stated)?
hcDAF-12 act: -1; hgDAF12 agonist: -3; DAX1 inh-1: -1; AHR activator: -2; ssDAF-12 act: -1; DAX1 inh-2: 0

How did CCCCOc1ccc(C(=O)NC2CCCCN(Cc3cccc(C(F)(F)F)c3)C2=O)cc1 (configuration not stated) do in these assays?
hcDAF-12 act: -6; hgDAF12 agonist: 3; ssDAF-12 act: -2; DAX1 inh-2: -4

How did O=C(OCc1cn(Cc2ccccc2F)nn1)N1CCCC1 do in these assays?
hcDAF-12 act: -1; hgDAF12 agonist: -1; ssDAF-12 act: 0; DAX1 inh-2: 0

What do the screens show for `CCCn1nc(NC(=O)CC(C)C)c2cc3ccccc3nc21`?
hcDAF-12 act: 1; hgDAF12 agonist: 2; DAX1 inh-1: -1; AHR activator: 78*; ssDAF-12 act: -1; DAX1 inh-2: -1

Results for Nc1[nH]n(-c2ccccc2)c(=O)c1N=Nc1ccc(F)cc1 ?
hcDAF-12 act: 3; hgDAF12 agonist: 9; ssDAF-12 act: 0; DAX1 inh-2: 3

How did COc1cc(-n2c(=O)c3ccccc3n(CC(=O)c3ccc(Br)cc3)c2=O)cc(OC)c1OC do in these assays?
hcDAF-12 act: 0; hgDAF12 agonist: -4; DAX1 inh-1: 5.4*; AHR activator: 0; ssDAF-12 act: -1; DAX1 inh-2: 0

What do the screens show for `C=CCc1cccc(/C=N/NC(=O)CNc2ccccc2OC)c1O`?
hcDAF-12 act: 0; hgDAF12 agonist: -6; DAX1 inh-1: -1; AHR activator: 61*; ssDAF-12 act: -2; DAX1 inh-2: -1

What do the screens show for `O=C(COC(=O)c1ncc(Cl)c(Cl)c1Cl)NC(=O)NCc1ccccc1`?
hcDAF-12 act: -1; hgDAF12 agonist: -1; DAX1 inh-1: 0; AHR activator: 2; ssDAF-12 act: -2; DAX1 inh-2: 1

What do the screens show for `Cc1cc(C)n(C(=O)Cn2nc(C)c(Cl)c2C)n1`?
hcDAF-12 act: 0; hgDAF12 agonist: -2; DAX1 inh-1: 4.5*; AHR activator: 0; ssDAF-12 act: -2; DAX1 inh-2: 0

What do the screens show for `Cc1cc(C)c(C(=O)C2OC(=O)C(C)(C)C(=O)C2(C)C)c(C)c1` (configuration not stated)?
hcDAF-12 act: 1; hgDAF12 agonist: -1; DAX1 inh-1: 2; AHR activator: 4; ssDAF-12 act: -1; DAX1 inh-2: 0

How did COC(=O)[C@]12C[C@H](CC(=O)N3CCN(C(=O)c4ccco4)CC3)C(=O)N(CCC3=CCCCC3)C1=C[C@H](C(C)C)O[C@@H]2C1CC1 do in these assays?
hcDAF-12 act: -1; hgDAF12 agonist: 0; ssDAF-12 act: -2; DAX1 inh-2: 0

What do the screens show for `CCOC(=O)C1(C)CCN1C(=O)/C=C/c1ccccc1` (configuration not stated)?
hcDAF-12 act: 0; hgDAF12 agonist: 1; ssDAF-12 act: 0; DAX1 inh-2: 2

Results for COc1ccc(CCNC(=O)CC(c2ccccc2)c2cccc(C)c2O)cc1OC (configuration not stated) ?
hcDAF-12 act: -3; hgDAF12 agonist: -1; DAX1 inh-1: -1; AHR activator: 1; ssDAF-12 act: -2; DAX1 inh-2: -1

What do the screens show for `CCCCNC(=O)Nc1nnc(-c2ccc(OCC)cc2)o1`?
hcDAF-12 act: 1; hgDAF12 agonist: 1; DAX1 inh-1: 5.5*; AHR activator: 27; ssDAF-12 act: -1; DAX1 inh-2: 0

What do the screens show for `O=[N+]([O-])c1cc(Oc2cccnc2)cc([N+](=O)[O-])c1`?
hcDAF-12 act: -3; hgDAF12 agonist: -4; DAX1 inh-1: 4.4*; AHR activator: 3; ssDAF-12 act: -2; DAX1 inh-2: -1

Results for O=C(O)C1CC=CCC1C(=O)NCc1cn2ccccc2n1 (configuration not stated) ?
hcDAF-12 act: 0; hgDAF12 agonist: 1; DAX1 inh-1: 0; AHR activator: 0; ssDAF-12 act: 1.1*; DAX1 inh-2: 0

Results for O=c1oc2ccc3ccccc3c2cc1-c1nnc(-c2cccs2)o1 ?
hcDAF-12 act: 3; hgDAF12 agonist: 11*; DAX1 inh-1: 3; AHR activator: 52*; ssDAF-12 act: 1; DAX1 inh-2: 2

Results for Cc1nn(Cc2ccccc2)c(Cl)c1/C=C/C(=O)OCC(=O)N(C)C1CCS(=O)(=O)C1 (configuration not stated) ?
hcDAF-12 act: -1; hgDAF12 agonist: 0; DAX1 inh-1: 1; AHR activator: -1; ssDAF-12 act: -1; DAX1 inh-2: -1

How did CC1(C(=O)N2Cc3ccccc3C2)CCN1C(=O)C1(c2ccccc2)CC1 (configuration not stated) do in these assays?
hcDAF-12 act: 0; hgDAF12 agonist: -3; ssDAF-12 act: -1; DAX1 inh-2: 0

Results for O=C(CNc1ccccc1)N/N=C/c1ccc([N+](=O)[O-])cc1 ?
hcDAF-12 act: -1; hgDAF12 agonist: 4; DAX1 inh-1: 1; AHR activator: 12; ssDAF-12 act: 1.6*; DAX1 inh-2: 0

What do the screens show for `O=[N+]([O-])c1cc(S(=O)(=O)Nc2ccccc2)ccc1Nc1ccccc1`?
hcDAF-12 act: 0; hgDAF12 agonist: 0; DAX1 inh-1: 1; ssDAF-12 act: 1.6*; DAX1 inh-2: -1

Results for O=C(OC12CCCN(C1)/C(=C/c1ccc(Cl)cc1)C2)C1CCCC1 (configuration not stated) ?
hcDAF-12 act: 0; hgDAF12 agonist: -2; ssDAF-12 act: -1; DAX1 inh-2: 0

Results for O=C1NC(=Nc2ccccc2)c2c1cccc2[N+](=O)[O-] ?
hcDAF-12 act: 0; hgDAF12 agonist: 2; DAX1 inh-1: -2; AHR activator: 37; ssDAF-12 act: 1.3*; DAX1 inh-2: 0
